Test results as given in PubChem BioAssay AID1159580 (chemical genetic matrix, 2015).
Among all 5,500 compounds or so, about 2,000 (36%) were called active. Inconclusive results (about 18%) are left out. Cut-off read from the data, not from the text of the source: active = normalized growth mostly below about 0.91 (no sharp cut-off); inconclusive = no clear call, values can overlap the other calls; inactive = mostly above about 0.92. This is one part of the list.

Assay: chemical genetic growth profiling, strain panel (AID 1159580);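 note: tested at 20 µM; growth read once vehicle control cultures reached saturation at 30 °C; 1 = growth at the plate median or of vehicle wells; lower values mean less growth of the strain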
Details: growth OD
[1] = S. cerevisiae deletion strains, locus YDL101C, strain DUN1, stronger effect = lower value
[2] = S. cerevisiae deletion strains, locus YHR030C, strain SLT2, stronger effect = lower value
[3] = S. cerevisiae deletion strains, locus YAL013W, strain DEP1, stronger effect = lower value
[4] = S. cerevisiae deletion strains, locus YBR229C, strain ROT2, stronger effect = lower value
[5] = S. cerevisiae deletion strains, locus YDR150W, strain NUM1, stronger effect = lower value
[6] = S. cerevisiae deletion strains, locus YEL061C, strain CIN8, stronger effect = lower value
[7] = S. cerevisiae deletion strains, locus YGR078C, strain PAC10, stronger effect = lower value
[8] = S. cerevisiae deletion strains, locus YHR087W, strain rtc3, stronger effect = lower value
[9] = S. cerevisiae deletion strains, locus YJR043C, strain POL32, stronger effect = lower value
[10] = S. cerevisiae deletion strains, locus YJR075W, strain HOC1, stronger effect = lower value
[11] = S. cerevisiae deletion strains, locus YLR039C, strain RIC1, stronger effect = lower value
[12] = S. cerevisiae deletion strains, locus YLR058C, strain SHM2 (second series), stronger effect = lower value
[13] = S. cerevisiae deletion strains, locus YLR085C, strain ARP6, stronger effect = lower value
[14] = S. cerevisiae deletion strains, locus YLR262C, strain YPT6, stronger effect = lower value
[15] = S. cerevisiae deletion strains, locus YML094W, strain GIM5, stronger effect = lower value
[16] = S. cerevisiae deletion strains, locus YMR219W, strain ESC1, stronger effect = lower value
[17] = S. cerevisiae deletion strains, locus YMR263W, strain SAP30, stronger effect = lower value
[18] = S. cerevisiae deletion strains, locus YMR307W, strain GAS1, stronger effect = lower value
[19] = S. cerevisiae deletion strains, locus YNL153C, strain GIM3, stronger effect = lower value
[20] = S. cerevisiae deletion strains, locus YNL298W, strain CLA4 (second series), stronger effect = lower value
[21] = S. cerevisiae deletion strains, locus YNL322C, strain KRE1, stronger effect = lower value
[22] = S. cerevisiae deletion strains, locus YNR030W, strain Alg12, stronger effect = lower value
[23] = S. cerevisiae deletion strains, locus YPL055C, strain LGE1, stronger effect = lower value
[24] = S. cerevisiae deletion strains, locus YPL241C, strain CIN2, stronger effect = lower value
[25] = S. cerevisiae deletion strains, locus YPR135W, strain CTF4, stronger effect = lower value

Measured: normalized growth

CC(C)(C)c1ccc(-c2cc(NC(=O)c3ccc(Cl)cc3)n[nH]2)cc1
active: S. cerevisiae deletion strains, locus YPL256C, strain CLN2, stronger effect = lower value 1.21 [resistant]
inactive: S. cerevisiae deletion strains, locus YAR019C, strain CDC15, stronger effect = lower value 0.986 | S. cerevisiae deletion strains, locus YBL105C, strain PKC1, stronger effect = lower value 1.02 | S. cerevisiae deletion strains, locus YBR135W, strain CKS1, stronger effect = lower value 1.02 | S. cerevisiae deletion strains, locus YBR136W, strain MEC1, stronger effect = lower value 1.01 | S. cerevisiae deletion strains, locus YBR160W, strain CDC28, stronger effect = lower value 0.99 | S. cerevisiae deletion strains, locus YDL017W, strain CDC7, stronger effect = lower value 1 | S. cerevisiae deletion strains, locus YDL028C, strain MPS1, stronger effect = lower value 1.03 | [1] 1.01 | S. cerevisiae deletion strains, locus YDL108W, strain KIN28, stronger effect = lower value 1.01 | S. cerevisiae deletion strains, locus YDL132W, strain cdc53, stronger effect = lower value 1.03 | S. cerevisiae deletion strains, locus YDL214C, strain PRR2, stronger effect = lower value 1.04 | S. cerevisiae deletion strains, locus YDR052C, strain DBF4, stronger effect = lower value 0.995 | S. cerevisiae deletion strains, locus YDR054C, strain cdc34, stronger effect = lower value 1.01 | S. cerevisiae deletion strains, locus YDR226W, strain ADK1, stronger effect = lower value 1.01 | S. cerevisiae deletion strains, locus YDR477W, strain SNF1, stronger effect = lower value 1.02 | S. cerevisiae deletion strains, locus YER123W, strain YCK3, stronger effect = lower value 1.01 | S. cerevisiae deletion strains, locus YER133W, strain GLC7, stronger effect = lower value 1.02 | S. cerevisiae deletion strains, locus YFL009W, strain cdc4, stronger effect = lower value 1.02 | S. cerevisiae deletion strains, locus YFL029C, strain CAK1, stronger effect = lower value 1.01 | S. cerevisiae deletion strains, locus YFR003C, strain YPI1, stronger effect = lower value 1.01 | S. cerevisiae deletion strains, locus YFR019W, strain FAB1, stronger effect = lower value 1.01 | S. cerevisiae deletion strains, locus YFR028C, strain CDC14, stronger effect = lower value 1.01 | S. cerevisiae deletion strains, locus YGR040W, strain KSS1, stronger effect = lower value 1.03 | S. cerevisiae deletion strains, locus YGR052W, strain FMP48, stronger effect = lower value 0.995 | S. cerevisiae deletion strains, locus YGR092W, strain DBF2, stronger effect = lower value 0.933 | [2] 1.08 | S. cerevisiae deletion strains, locus YHR079C, strain IRE1, stronger effect = lower value 1.1 | S. cerevisiae deletion strains, locus YHR082C, strain KSP1, stronger effect = lower value 1.1 | S. cerevisiae deletion strains, locus YHR205W, strain SCH9, stronger effect = lower value 0.96 | S. cerevisiae deletion strains, locus YIL147C, strain SLN1, stronger effect = lower value 1.04 | S. cerevisiae deletion strains, locus YJL095W, strain BCK1, stronger effect = lower value 0.999 | S. cerevisiae deletion strains, locus YJL128C, strain PBS2, stronger effect = lower value 0.978 | S. cerevisiae deletion strains, locus YJL157C, strain FAR1, stronger effect = lower value 1.01 | S. cerevisiae deletion strains, locus YJR016C, strain ILV3, stronger effect = lower value 1.03 | S. cerevisiae deletion strains, locus YJR066W, strain TOR1 (second series), stronger effect = lower value 0.983 | S. cerevisiae deletion strains, locus YJR066W, strain TOR1, stronger effect = lower value 1.05 | S. cerevisiae deletion strains, locus YKL048C, strain ELM1, stronger effect = lower value 1.03 | S. cerevisiae deletion strains, locus YKL067W, strain YNK1, stronger effect = lower value 1.02 | S. cerevisiae deletion strains, locus YKL101W, strain HSL1, stronger effect = lower value 1.05 | S. cerevisiae deletion strains, locus YKL193C, strain SDS22, stronger effect = lower value 1.03 | S. cerevisiae deletion strains, locus YKL203C, strain TOR2, stronger effect = lower value 1.09 | S. cerevisiae deletion strains, locus YLR113W, strain HOG1, stronger effect = lower value 1.03 | S. cerevisiae deletion strains, locus YLR133W, strain CKI1, stronger effect = lower value 1.02 | S. cerevisiae deletion strains, locus YLR403W, strain SFP1, stronger effect = lower value 0.971 | S. cerevisiae deletion strains, locus YML070W, strain DAK1, stronger effect = lower value 1.04 | S. cerevisiae deletion strains, locus YMR001C, strain CDC5, stronger effect = lower value 1 | S. cerevisiae deletion strains, locus YMR205C, strain PFK2 (second series), stronger effect = lower value 0.99 | S. cerevisiae deletion strains, locus YMR277W, strain FCP1, stronger effect = lower value 1.02 | S. cerevisiae deletion strains, locus YNL006W, strain LST8, stronger effect = lower value 0.999 | S. cerevisiae deletion strains, locus YNL020C, strain ARK1, stronger effect = lower value 1.03 | S. cerevisiae deletion strains, locus YNL161W, strain CBK1, stronger effect = lower value 1.02 | S. cerevisiae deletion strains, locus YNL183C, strain NPR1, stronger effect = lower value 1.04 | S. cerevisiae deletion strains, locus YNL207W, strain RIO2, stronger effect = lower value 1.01 | S. cerevisiae deletion strains, locus YNL222W, strain SSU72, stronger effect = lower value 0.992 | S. cerevisiae deletion strains, locus YNL307C, strain MCK1 (second series), stronger effect = lower value 1 | S. cerevisiae deletion strains, locus YOL078W, strain AVO1, stronger effect = lower value 1.01 | S. cerevisiae deletion strains, locus YOL136C, strain PFK27, stronger effect = lower value 1.03 | S. cerevisiae deletion strains, locus YOR061W, strain CKA2, stronger effect = lower value 0.993 | S. cerevisiae deletion strains, locus YOR119C, strain RIO1, stronger effect = lower value 1.1 | S. cerevisiae deletion strains, locus YOR231W, strain MKK1, stronger effect = lower value 1.02 | S. cerevisiae deletion strains, locus YOR329C, strain SCD5, stronger effect = lower value 1.04 | S. cerevisiae deletion strains, locus YPL031C, strain PHO85, stronger effect = lower value 1.02 | S. cerevisiae deletion strains, locus YPL153C, strain RAD53, stronger effect = lower value 1.01 | S. cerevisiae deletion strains, locus YPL204W, strain HRR25, stronger effect = lower value 1.01 | S. cerevisiae deletion strains, locus YPL209C, strain IPL1, stronger effect = lower value 1.01 | S. cerevisiae deletion strains, locus YPR025C, strain CCL1, stronger effect = lower value 1 | S. cerevisiae deletion strains, locus YPR106W, strain ISR1, stronger effect = lower value 1.01 | S. cerevisiae deletion strains, locus YPR111W, strain DBF20, stronger effect = lower value 1 | S. cerevisiae deletion strains, strain NNK1, stronger effect = lower value 1.01 | S. cerevisiae deletion strains, strain TSCII, stronger effect = lower value 1.03

CC(C)(C)c1cc(C(=O)NN)n[nH]1
inactive: [3] 1.01 | [4] 1.01 | [1] 0.973 | [5] 0.995 | [6] 1.01 | [7] 0.996 | S. cerevisiae deletion strains, locus YGR229C, strain SMI1, stronger effect = lower value 1 | [2] 1.06 | [8] 1 | S. cerevisiae deletion strains, locus YJL187C, strain SWE1, stronger effect = lower value 0.988 | [9] 0.997 | [10] 0.979 | [11] 1.08 | [12] 0.995 | [13] 1.15 | [14] 1.04 | [15] 1.04 | [16] 1 | [17] 0.984 | [18] 1 | [19] 0.991 | [20] 1.01 | [21] 0.997 | [22] 1 | S. cerevisiae deletion strains, locus YOL006C, strain TOP1, stronger effect = lower value 1.09 | [23] 1.04 | [24] 0.953 | [25] 1.21 | S. cerevisiae strains, strain wild type, stronger effect = lower value 1.01

Cc1cc(NS(=O)(=O)c2ccc(NC(=O)c3ccccc3)cc2)no1
inactive: [3] 0.988 | [4] 0.995 | [1] 0.979 | [5] 1.03 | [6] 1.03 | [7] 0.984 | [2] 1.03 | [8] 1.01 | [9] 0.983 | [10] 0.992 | [11] 1.02 | [12] 1.02 | [13] 1.05 | [14] 0.986 | [15] 1.02 | [16] 1.01 | [17] 0.916 | [18] 1.03 | S. cerevisiae deletion strains, locus YNL128W, strain TEP1, stronger effect = lower value 1 | [19] 1 | [20] 1 | [21] 1.01 | [22] 1 | [23] 1.03 | [24] 1.02 | [25] 0.991
